Measured values from PubChem BioAssay (NCATS).
Inconclusive results are not listed. Active and inactive are the calls of the source. The call rests on the fitted dose curve; in most records, active means well fitted inhibition curve with a large enough effect; inconclusive means small, poorly fitted or top-dose-only effect; inactive means flat fitted curve, though single readings scatter. Where a SMILES comes first, the peptide text is derived from it. [ ]: non-standard residue; d: D form. ξ: configuration not given here. ξTyr(βOH) = NC(C(=O)O)C(O)c1ccc(O)cc1

Test: P-glycoprotein substrates identified in KB-8-5-11 adenocarcinoma cell line, qHTS therapeutic library screen (AID 1346987); further: nearly all actives have a fitted effect of over 65% in size
Conditions: KB-8-5-11 (P-gp overexpressing) viability, CellTiter-Glo, 72 h; series mostly up to 44.5 µM; activity change, negative = cytotoxicity: at the top concentration
In short: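 KB-8-5-11: colchicine-selected sub-line of KB-3-1 over-expressing P-gp; assay medium lacked colchicine. 72 h drug exposure at 37 degree C, CellTiter-Glo.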
On the % scale 0 is the no-effect control and ±100 the full control effect.

SMILES | outcome | activity change, negative = cytotoxicity
CC(C)=C1CC2[C@](C)(CC[C@@H](OC(=O)C3(C)OC3C)[C@@]2(C)O)CC1=O (stereo not given in full) | inactive | –
CC(C)C(O)(CO)CCO[C@@H]1O[C@H](CO[C@H]2OC[C@](O)(CO)[C@H]2O)[C@@H](O)[C@H](O)[C@H]1O (stereo not given in full) | inactive [at 17.3 µM] | –
COC(=O)[C@]1(C)CCC[C@@]2(C)[C@@H]3CC[C@@H]4C[C@@]3(CC[C@@H]21)C[C@H]4C(=O)O | inactive | –
CC/C=C\C(O)C(O)C1=C(C)C(=O)C2(O1)C(=O)NC(OC)(C(=O)c1ccccc1)C2O (stereo not given) | inactive [at 17.3 µM] | –
O=C(O)Cc1cn([C@@H]2O[C@H](CO)[C@@H](O)[C@H](O)[C@H]2O[C@@H]2O[C@H](CO)[C@@H](O)[C@H](O)[C@H]2O)c2ccccc12 | inactive [at 17.3 µM] | –
C=C1C[C@@]2(O)O[C@@]3(C[C@H]2C(C)C)[C@@H](C)CC[C@@H]13 | inactive | –
CC1=C(CO)CC(C(C)C2CCC3C4CC=C5CC(OC6OC(COC7OC(CO)C(O)C(O)C7O)C(O)C(O)C6O)CC(O)C5(C)C4CCC23C)OC1=O (stereo not given) | inactive [at 17.3 µM] | –
CCN(CCN(C)C)C(=O)CNCc1cc(C(N)=O)ccn1 | inactive | –
C[C@@H]1O[C@@H](O[C@H]2[C@@H]3C=CO[C@@H](O[C@@H]4O[C@H](CO)[C@@H](O)[C@H](O)[C@H]4O)[C@@H]3[C@@]3(CO)O[C@@H]23)[C@H](OC(=O)/C=C/c2ccc(O)cc2)[C@H](O)[C@H]1O | – | 2.42% [at 17.3 µM] (inactive)
CC1=CCC(O)C2(C)CCC3C(C)C(=O)OC3C12 (stereo not given) | – | -0.961% (inactive)
C=CC(C)(CC/C=C(\C)C(=O)OC)OC1OC(COC(=O)CC(C)(O)CC(=O)O)C(O)C(O)C1O (stereo not given) | – | 1.08% [at 17.3 µM] (inactive)
C[C@@H]1C(=O)O[C@H]2[C@H]1CC[C@@]1(C)C(=O)C=C[C@@](C)(O)[C@H]21 | – | 6.32% (inactive)
C=C1C(O)C(O)C2(CC3C(C)=CCC4C(C)(C(=O)O)CCCC34C)OC2C1O (stereo not given) | – | 8.49% (inactive)
CSCC[C@H](NC(=O)[C@H](CO)NC(=O)[C@H](CCC(=O)O)NC(C)=O)C(=O)N[C@H](C=O)CC(=O)O (Ac-ESMD-aldehyde) | – | 5.02% [at 9.29 µM] (inactive)
COC(=O)C1=CO[C@@H](O[C@@H]2O[C@H](CO)[C@@H](O)[C@H](O)[C@H]2O)[C@H]2[C@@H]1[C@H](O)[C@H](O)[C@]2(C)O | inactive [at 17.3 µM] | –
C/C1=C\CC[C@]2(C)O[C@H]2C(=O)c2c(C)coc2C1 | – | -3.61% (inactive)
C=C1CC[C@@H]2C(C)(C)CCC[C@@]2(C)[C@@H]1CC/C(=C/C(=O)OC)COC(C)=O | – | -3.75% (inactive)
COC(=O)C(Cc1ccccc1)NC(=O)c1ccccc1 (stereo not given) | inactive | –

SMILES | outcome | activity change, negative = cytotoxicity
C=C(C)C1Cc2c(ccc3c2OCC(c2ccc(O)cc2O)C3)O1 (stereo not given) | – | -24.8% (inactive)
COc1ccc2c(c1)C=C1Cn3c-2c(C2CCCCC2)c2ccc(cc23)C(=O)NS(=O)(=O)N(C)CCOCCN(C)C1=O | – | -6.99% (inactive)
Cc1ccc(Nc2nnc(-c3ccc([N+](=O)[O-])cc3)o2)cc1Cl | – | -7.62% (inactive)
Cn1nccc1-c1ccccc1Oc1ccc(S(=O)(=O)Nc2nccs2)cc1C#N | inactive | –
CC(C)(Oc1ccc(-c2nc3cc(Cl)ccc3s2)cc1)C(=O)O | – | -6.26% (inactive)
CC(=O)/C=C/C1(O)C(C)=CC(=O)CC1(C)C (stereo not given) | inactive | –
CC1=CC2=C(C)C(=O)[C@](C)(O)[C@H](O)C2=CO1 | inactive | –
COC(=O)[C@]1(C)CCC[C@@]2(C)C(=O)CC[C@H]3C(=O)C=C(CC[C@@H]21)C3O (stereo not given in full) | – | 9.87% (inactive)
CC1(C)CCC[C@@]2(C)[C@H]1[C@H](O)C=C(CO)[C@]2(O)CO | inactive | –
COc1c2c(c(C)c3c1C(=O)OC3)OC1(C)CC(O)C34OC(O)(CCC3(C)C1C2)OC4(C)C (stereo not given) | inactive [at 17.3 µM] | –
Cc1cc(O[C@@H]2O[C@H](COC(=O)CC(=O)O)[C@@H](O)[C@H](O)[C@H]2O)c(C(C)C)cc1O | – | -7.8% [at 17.3 µM] (inactive)
Cc1cc(-c2nncc3c(C(C)(C)C)c(OCc4ncnn4C)nn23)no1 | – | -3.36% (inactive)
C=C(C(=O)O)[C@@H]1CC[C@@]2(C)CCC[C@@](C)(O)[C@@H]2C1 | – | 9.93% (inactive)
CCC1=C(C)C(=O)C(C)CC12C(=O)CCC2C(=O)O (stereo not given) | inactive | –
Oc1ccc2c(-c3c(-c4ccccn4)nn4c3CCC4)ccnc2c1 | – | -8.38% (inactive)
C=C1C(=O)O[C@@H]2C[C@]3(C)[C@@H](CCC(C)=O)[C@@H]3C[C@H]12 | – | -3.03% (inactive)
CC(C)C1NC(=O)CNC(=O)C2CCCN2C(=O)C(Cc2c[nH]c3ccccc23)NC(=O)CNC(=O)C(C(O)c2ccc(O)cc2)NC(=O)CNC1=O (stereo not given) (cyclo(G[ξTyr(βOH)]GWPGV); configuration not given here) | inactive [at 17.3 µM] | –
